Inconclusive results are not listed. Active and inactive are the calls of the source. How the source made its calls: active means hit-call score of the fitted dose curve at least 0.9, where 1 is the maximum; inconclusive means response in the unintended direction; inactive means score below 0.9.

From PubChem BioAssay (EPA / NIEHS) come the findings set out here.

Chain of human Thyroid Receptor alpha (THRa1), THRA (gene 7067) (P10827 whole entry, looked up, the tested form may be a part): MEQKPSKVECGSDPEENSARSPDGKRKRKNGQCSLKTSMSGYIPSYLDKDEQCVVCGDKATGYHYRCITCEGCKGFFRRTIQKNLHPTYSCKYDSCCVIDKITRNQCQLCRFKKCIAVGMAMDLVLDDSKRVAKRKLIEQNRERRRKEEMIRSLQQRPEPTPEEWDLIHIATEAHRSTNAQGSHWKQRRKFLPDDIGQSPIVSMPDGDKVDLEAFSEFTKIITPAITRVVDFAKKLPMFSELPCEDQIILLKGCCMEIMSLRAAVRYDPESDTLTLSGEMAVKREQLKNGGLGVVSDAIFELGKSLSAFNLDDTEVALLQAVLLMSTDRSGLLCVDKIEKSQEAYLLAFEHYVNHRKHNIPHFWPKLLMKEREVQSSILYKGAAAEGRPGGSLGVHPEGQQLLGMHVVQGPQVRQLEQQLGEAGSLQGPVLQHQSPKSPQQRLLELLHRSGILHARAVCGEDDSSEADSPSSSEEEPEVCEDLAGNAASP
Chain of human Retinoid X Receptor beta (RXRb), RXRB (gene 6257) (P28702 whole entry, looked up, the tested form may be a part): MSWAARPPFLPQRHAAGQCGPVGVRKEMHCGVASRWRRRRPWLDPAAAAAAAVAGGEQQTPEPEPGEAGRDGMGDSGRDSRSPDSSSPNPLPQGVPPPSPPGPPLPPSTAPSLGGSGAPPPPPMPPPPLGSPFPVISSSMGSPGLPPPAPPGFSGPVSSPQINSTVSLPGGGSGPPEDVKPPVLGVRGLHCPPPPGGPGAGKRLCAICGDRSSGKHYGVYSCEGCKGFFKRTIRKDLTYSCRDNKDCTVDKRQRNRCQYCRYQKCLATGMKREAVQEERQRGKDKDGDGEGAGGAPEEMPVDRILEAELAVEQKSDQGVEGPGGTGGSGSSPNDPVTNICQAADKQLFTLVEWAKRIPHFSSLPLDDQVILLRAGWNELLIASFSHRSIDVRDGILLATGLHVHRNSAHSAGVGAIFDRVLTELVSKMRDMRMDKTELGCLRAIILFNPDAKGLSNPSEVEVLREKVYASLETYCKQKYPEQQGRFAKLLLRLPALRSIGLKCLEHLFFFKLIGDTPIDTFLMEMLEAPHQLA

The first assay addresses human Retinoid X Receptor beta (RXRb), RXRB (gene 6257) (UniProt P28702). The experiment in a line: ATG_RXRb_TRANS: Attagene TRANS-FACTORIAL HepG2 Assay for human Retinoid X Receptor beta (RXRb) (AID 2283013). The essentials:
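HepG2 cells were transiently transfected with multiplexed GAL4-UAS reporters and a chimeric RXRb-Gal4 construct, then exposed for 24 h. Reporter mRNA was quantified by RT-PCR, FAM labeling, HpaI digestion and capillary electrophoresis; gain of signal was scored against DMSO.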
In the case of `C=CC(C)(O)CCC=C(C)C` (centres undefined), the outcome was inactive. On to `CCCCCCC(CO)CCCC` (centres undefined), for which the half-maximal activity concentration (AC50) (as a rule, the concentration at which the activity in the assay is half-maximal) was 54.8 µM (active). Turning to `CC(=O)c1c(C)c([N+](=O)[O-])c(C(C)(C)C)c([N+](=O)[O-])c1C`, the AC50 is 1 µM (active).

Consider `CCCCCC(C=O)=Cc1ccccc1`, for which the AC50 is 73.8 µM (active).

Another assay deals with human Thyroid Receptor alpha (THRa1), THRA (gene 7067) (UniProt P10827). The experiment in a line: ATG_THRa1_TRANS: Attagene TRANS-FACTORIAL HepG2 Assay for human Thyroid Receptor alpha (THRa1) (AID 2283014). The gist of the method:
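First, HepG2 cells receive multiple GAL4-UAS reporter units and the chimeric receptor. They are then dosed for 24 h, after which RNA is reverse-transcribed, amplified, labelled, HpaI-cut and sized by capillary electrophoresis; gain relative to DMSO is scored.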
With `CCCCN(CCCC)C(=O)N(CCCC)CCCC`, the call was inactive. On the same count and under the same terms, to `CCCC(O)C(O)CO` (centres undefined) belongs “inactive”; to `CCCCCCCC(=O)OCC(O)CO` (centres undefined), “inactive”. Still for that read-out and setting: with `c1ccc2[nH]cnc2c1` the entry was “inactive”; with `CCc1ncc(C)[nH]1`, “inactive”; with `Cc1ncc[nH]1`, “inactive”. The same measure, in the same setting: to `CCOC(=O)COC(=O)c1cc(Oc2ccc(C(F)(F)F)cc2Cl)ccc1[N+](=O)[O-]` belongs “inactive”; to `CCc1cc(Cc2cc(CC)cc(C(C)(C)C)c2O)c(O)c(C(C)(C)C)c1`, “inactive”; to `Cc1[nH]c(=O)c(C#N)cc1-c1ccncc1`, “inactive”. In the case of `COS(=O)(=O)O`, the outcome was inactive. The same measure, in the same setting: with `C=Cc1ccncc1` the entry was “inactive”.

Turning to `CN(C)C(=O)Nc1ccc(Oc2ccc(Cl)cc2)cc1`, the call was inactive. Same read-out and setting: with `O=C(O)c1ccc(O)cc1` the entry was “inactive”; with `CC1CC(O)CC(C)(C)C1` (centres undefined), “inactive”.

As for `CCCCCC(=O)CC`, the result was inactive.

In the case of `Clc1ccc(C(c2ccccc2Cl)C(Cl)Cl)cc1` (centres undefined), the call was inactive. Still for that read-out and setting: to `C[Si]1(C)O[Si](C)(C)O[Si](C)(C)O1` belongs “inactive”. In the case of `NCCNc1cccc2ccccc12`, the compound was called inactive. With `C#CC(C)(O)CC(C)C` (centres undefined), the compound was classed as inactive. Still for that read-out and setting: to `Cc1ccc(S(N)(=O)=O)cc1` belongs “inactive”; to `CCC(Cl)C(Cl)C(Cl)CC(Cl)C(Cl)C(C)Cl` (centres undefined), “inactive”. On the same count and under the same terms, with `C[C@H]1O[C@@H](O[C@H]2[C@@H](O)C[C@H](O[C@H]3[C@@H](O)C[C@H](O[C@H]4CC[C@@]5(C)[C@H](CC[C@@H]6[C@@H]5C[C@@H](O)[C@]5(C)[C@@H](C7=CC(=O)OC7)CC[C@]65O)C4)O[C@@H]3C)O[C@@H]2C)C[C@H](O)[C@@H]1O` the entry was “inactive”; with `O=[N+]([O-])c1ccc(O)cc1C(F)(F)F`, “inactive”.

Consider `CCOC(=O)c1ccc(N)cc1`, for which the outcome was inactive.

On to `C=CC(=C)CCCC(C)(C)OC(C)=O`, for which the compound was classed as inactive. Same read-out and setting: to `COC(=O)c1cccnc1` belongs “inactive”; to `CC(=O)CC(=O)Nc1ccccc1`, “inactive”; to `COC(=O)C=C(C)CCC=C(C)C`, “inactive”.

On to `CCCCCCCCCCCCCCN(CCO)CCO`, for which the compound was called inactive. On the same count and under the same terms, to `C[C@H]1C[C@@H](O)CC(C)(C)C1` belongs “inactive”; to `O=C(O)CNc1ccccc1`, “inactive”; to `Nc1ccccc1[N+](=O)[O-]`, “inactive”. Still for that read-out and setting: with `CCOc1ccccc1O` the entry was “inactive”; with `CCCC(=O)c1ccccc1`, “inactive”; with `CC(=O)c1ccccn1`, “inactive”.
